Screens as filed in PubChem BioAssay.
This excerpt belongs to a sample that is enriched for hits.
ST2 inh: inhibitors of human ST2 (IL1RL1) binding to IL-33, primary screen, biochemical, AlphaLISA; Interleukin-1 receptor-like 1 (Homo sapiens), Q01638; AlphaLISA ST2-Fc/biotin-IL-33 interaction, 1 h; inhibition, % for hits at 17 µM; 2.3% of 78,000 active; AID 1259354, 2018; in the data active means inhibition above about 30%
Target sequence (Q01638 whole entry, looked up): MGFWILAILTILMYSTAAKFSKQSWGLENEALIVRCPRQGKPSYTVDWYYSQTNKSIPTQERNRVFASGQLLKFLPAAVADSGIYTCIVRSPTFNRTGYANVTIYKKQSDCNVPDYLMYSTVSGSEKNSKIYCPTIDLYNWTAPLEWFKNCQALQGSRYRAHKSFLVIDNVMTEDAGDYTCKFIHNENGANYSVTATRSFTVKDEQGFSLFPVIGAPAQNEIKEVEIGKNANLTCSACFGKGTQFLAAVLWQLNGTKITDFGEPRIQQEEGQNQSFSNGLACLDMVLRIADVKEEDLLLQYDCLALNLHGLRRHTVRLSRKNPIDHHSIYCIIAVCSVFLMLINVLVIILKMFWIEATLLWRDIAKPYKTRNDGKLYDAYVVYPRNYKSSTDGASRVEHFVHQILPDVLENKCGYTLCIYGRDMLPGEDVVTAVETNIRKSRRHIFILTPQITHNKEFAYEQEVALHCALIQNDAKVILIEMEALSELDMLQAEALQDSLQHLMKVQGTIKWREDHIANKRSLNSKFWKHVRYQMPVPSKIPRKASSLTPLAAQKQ
Large screens that a line does not name were inactive.

CCOC(=O)CC1=C(C(=O)OCC)C(c2ccc(C)o2)C(C#N)=C(N)O1 (stereo not given)	none
COC(=O)Cn1cnc2scc(-c3ccc(F)cc3)c2c1=O	none
COc1ccc(-c2nn(-c3ccccc3C)cc2CNCCN2CCOC2=O)cc1F	none
COc1ccc(Cl)cc1/C=C1/NC(=O)NC1=O	none
CC(C)C[C@H]1CN(C(=O)CCC(=O)Nc2nncs2)CC[C@@]1(C)O	none
COc1ccc([N+](=O)[O-])cc1NC(=O)c1cc2cc3ccc(C)cc3nc2s1	ST2 inh 46%
CC1C(=O)N(C)CCN1C(=O)c1cn[nH]c1-c1cccc(F)c1 (stereo not given)	none
COc1ccc(C2Oc3c(Br)cc(Br)cc3C=C2[N+](=O)[O-])cc1OC (stereo not given)	ST2 inh 56.0%
O=C(COC(=O)c1cccc(Br)c1)c1ccc(Br)cc1	none
Cc1ccc(-n2nc3ccc(NC(=O)c4ccc5c(c4)OCCO5)cc3n2)cc1Cl	ST2 inh 34%
O=C(Cn1cccn1)NCc1cccnc1Oc1ccc(F)c(F)c1	none
COC(=O)c1ccc(C(=O)Nc2sc3c(c2C#N)CCCCC3)cc1	none
COc1ccccc1Cc1noc(-c2ccc([N+](=O)[O-])cc2)n1	ST2 inh 47%
COc1ccc(CC(=O)Nc2ccc(Nc3nc(C)cc(Nc4ccc(OC)cc4)n3)cc2)cc1	ST2 inh 33%
CC(C)C1CN(C(=O)c2ccc(-c3ncn[nH]3)cc2)CCC(=O)N1CC1CC1 (stereo not given)	none
CCC(CC)C(=O)Nc1ccc(Nc2nc(C)cc(Nc3ccccc3)n2)cc1	none
O=C1S/C(=C\c2c(NCC3CCCO3)nc3ccccn3c2=O)C(=O)N1Cc1ccccc1 (stereo not given)	none
O=[N+]([O-])c1cccc(-c2nc(N3CCOCC3)c3ccccc3n2)c1	none
CC(=O)c1cccc(NS(=O)(=O)c2cccc3cccnc23)c1	none
CC(=O)c1cccc(NC(=O)O[C@@H]2CO[C@H]3[C@@H]2OC[C@@H]3NC(=S)Nc2ccccc2)c1	none
O=C1NN(c2ccc(Br)cc2)C(=O)/C1=C\c1cccn1-c1ccc([N+](=O)[O-])cc1	ST2 inh 33%
N/C(=N/OC(=O)c1ccccc1F)c1ccccn1	none
CCCS(=O)(=O)N1CCCC(C(=O)NC2CCCC2)C1 (stereo not given)	none
Cc1ccc(N2C(=O)CSC2=NC(=O)Nc2ccccc2)c(C)c1	none
CCSCCOC(=O)C1=C(C)NC2=C(C(=O)C(C(=O)OC)C(C)C2)C1c1ccccc1F (stereo not given)	none
Cc1[nH]c2ccc(CNC(=O)CCc3nc4cccnc4n3C)cc2c1C	none
C=CCSc1nnc2c(n1)OC(c1ccc(O)c(O)c1)Nc1ccccc1-2 (stereo not given)	none
COc1cc(-c2nc3sc4c(c3c(=O)[nH]2)CCCC4)ccc1O	none
Cc1sc2ncnc(NCCC3=CCCCC3)c2c1S(=O)(=O)N1CCC(C)CC1	none
C=C(C)Cn1c(CNC(=O)c2cccs2)nc2ccccc21	none
Cc1c(NC(=O)CN2C(=O)c3cccc([N+](=O)[O-])c3C2=O)c(=O)n(-c2ccccc2)n1C	none
Cc1ccc(CNC(=O)c2cc(-c3ccc(Cl)s3)nc3ccccc23)o1	none
CN(CCC(=O)NCC1Cc2cc(-c3cnc4ccccc4c3)cc(F)c2O1)C1CCS(=O)(=O)C1 (stereo not given)	none
COc1ccccc1C1C(C#N)=C(C(=C=[N-])C#N)NC(O)(C2CC2)C1[n+]1ccc(C)cc1 (stereo not given)	none
CCCn1cnc2cc(NCc3ccncc3)ccc21	none
Cc1cccc(-n2ncc3c(NC4CCCCCC4)ncnc32)c1	none
O=C1CC(Nc2ccc(N3CCOCC3)cc2)C(=O)N1c1cccc([N+](=O)[O-])c1 (stereo not given)	ST2 inh 47.0%
COc1ccc(/C=C(\C#N)c2ccc([N+](=O)[O-])cc2)c(OC)c1	ST2 inh 48.0%
O=C(Nc1nc(-c2ccccc2)cs1)c1ccccc1	none
Cc1cc(C)n(-c2ccccc2)n1	none
COc1cc([N+](=O)[O-])ccc1NC(=O)COc1cc(C)ccc1C	none
COc1ccc(/C=C2\CC(c3ccccc3)=CC2=O)cc1	ST2 inh 52.0%
CCOc1ccc(-c2csc(=Nc3ccccc3)n2CCN2CCOCC2)cc1	none
O=C(O)c1ccc(CN2CCN(c3ccc([N+](=O)[O-])cc3)CC2)cc1	none
O=C(Nc1cccc2ccccc12)O[C@@H]1CO[C@H]2[C@@H]1OC[C@@H]2NCC1CCCCC1	none
Cc1oc(-c2cccs2)nc1CN1CCCC(C(=O)NCc2cccnc2)C1 (stereo not given)	none
COc1ccccc1N1CCN(Cc2cc(OC)c(O)c([N+](=O)[O-])c2)CC1	none
CC(=O)c1ccc(NC(=O)c2ccccc2F)cc1	none
CCN(CC)C(=O)COc1ccc2c(c1)C(=O)CC1(CCN(C(C)=O)CC1)O2	none
C=CCOc1cc(Br)c(/C=C2/NC(=O)NC2=O)cc1OC	none
O=C1NCC2(CCCN(C(=O)c3cnc4ccccc4c3)CC2)O1 (stereo not given)	none
CC1=CC(C)(C)N(C(=O)CN2C(=O)c3ccccc3C2=O)c2ccccc21	none
O=C1c2ccccc2C(=O)N1CC(O)COc1ccccc1 (stereo not given)	none
O=C1OC(c2cccc([N+](=O)[O-])c2)=N/C1=C\c1cccc(I)c1	none
Cc1ccc(-c2cc(N3CCN(S(=O)(=O)c4ccc(F)c(Cl)c4)CC3)ncn2)cc1	none
Cc1ccccc1N1CCN(Cc2ccc(Br)s2)CC1	none
O=C1NN(c2ccc(Cl)c(Cl)c2)C(=O)/C1=C\c1ccc(-c2cccc(C(=O)O)c2)o1	none
O=S(=O)(c1ccccc1)c1nc(-c2ccc(Cl)cc2)oc1NCc1ccco1	none
COc1cc([N+](=O)[O-])cc(C=Nc2ncccc2O)c1O	ST2 inh 42.0%
CCOc1ccccc1N1CCN(Cc2ccc([N+](=O)[O-])cc2)CC1	none
COc1ccc(C(=O)Nc2sc3c(c2C#N)CC(C)(C)OC3)cc1	none
Cc1occc1C(=O)Nc1ccc([N+](=O)[O-])c(NC(=O)c2ccoc2C)c1	none
Cc1cc(Br)cc2c1N(C)C(=O)/C2=C1\SC(=Nc2ccc(F)cc2)NC1=O	ST2 inh 33.0%
Cc1ccc2[nH]c3c(c2c1)CCC1C3=NNC1c1ccco1 (stereo not given)	ST2 inh 37.0%
COc1cc(O)c(O)c(OC)c1C(=O)/C=C/c1ccccc1	none
Cc1cc(C)c(S(=O)(=O)N2CCCCC2)cc1S(=O)(=O)N1CCCCC1	none
COc1ccc(C2=NN(S(=O)(=O)c3ccccc3)C(c3ccc(C)cc3)C2)cc1OC (stereo not given)	none
Cc1ccc(N=Cc2ccc(Br)c([N+](=O)[O-])c2)c(O)c1	none
COc1ccccc1N1C(=O)CC(N2CCOCC2)C1=O (stereo not given)	none
O=C1OCCCN1CCn1ccnc1-c1cnc(-c2ccccc2)s1	none
Cc1ccc(N=Cc2nc(-c3ccc(Br)cc3)oc2O)cc1Cl	none
CCCCN(CC)C(=O)CSc1cc(=O)n(C)c2cc(Cl)ccc12	none
CC(=O)C1=NN(c2ccc(Br)cc2)C2C(=O)N(c3ccc(C)cc3)C(=O)C12 (stereo not given)	none
COc1cc(NC(=O)Nc2nc3c(s2)C[C@]2(C)CC[C@@H]4[C@H](OC(=O)[C@H]4C)[C@H]2[C@@H]3C)cc(OC)c1	none
COc1ccc(Nc2nc(-c3cccc([N+](=O)[O-])c3)cs2)cc1	ST2 inh 38%
O=[N+]([O-])c1cccc(-c2noc([C@@H]3C[C@@H](O)CN3Cc3ccccc3)n2)c1	none
CCCSc1nnc(NC(=O)c2cccc3ccccc23)s1	none
COc1ccc(C(CC(=O)N(C)Cc2ccncn2)c2ccccc2)cc1 (stereo not given)	none
CC(C)(C)CC(=O)N[C@@H]1C=C(C(=O)NCCC(N)=O)C[C@@H](O)[C@@H]1O	ST2 inh 83%
